From ChEMBL document CHEMBL1961873, “Compounds: GSK PKIS; Assays: Nanosyn kinase panel” (2012) come the findings set out here.

Test [1] concerns the target RAC-alpha serine/threonine-protein kinase (Homo sapiens) (UniProt P31749). The settings on record: at 0.1 µM.
For test [2] the target is unchanged. The settings on record: at 1 µM.
For test [3], the target named is RAC-beta serine/threonine-protein kinase (Homo sapiens) (UniProt P31751). The settings on record: at 0.1 µM.
The target is the same in test [4]. The conditions noted are these: at 1 µM.
Test [5] has as its target RAC-gamma serine/threonine-protein kinase (Homo sapiens) (UniProt Q9Y243). The settings on record: at 0.1 µM.
Test [6] has the same target. The settings on record: at 1 µM.
Test [7] concerns the target G protein-coupled receptor kinase 6 (Homo sapiens) (UniProt P43250). The conditions noted are these: at 0.1 µM.
For test [8] the target is unchanged. The settings on record: at 1 µM.
Test [9] deals with T1, Rhodopsin kinase GRK7 (Homo sapiens) (UniProt Q8WTQ7).
T1 sequence (whole entry): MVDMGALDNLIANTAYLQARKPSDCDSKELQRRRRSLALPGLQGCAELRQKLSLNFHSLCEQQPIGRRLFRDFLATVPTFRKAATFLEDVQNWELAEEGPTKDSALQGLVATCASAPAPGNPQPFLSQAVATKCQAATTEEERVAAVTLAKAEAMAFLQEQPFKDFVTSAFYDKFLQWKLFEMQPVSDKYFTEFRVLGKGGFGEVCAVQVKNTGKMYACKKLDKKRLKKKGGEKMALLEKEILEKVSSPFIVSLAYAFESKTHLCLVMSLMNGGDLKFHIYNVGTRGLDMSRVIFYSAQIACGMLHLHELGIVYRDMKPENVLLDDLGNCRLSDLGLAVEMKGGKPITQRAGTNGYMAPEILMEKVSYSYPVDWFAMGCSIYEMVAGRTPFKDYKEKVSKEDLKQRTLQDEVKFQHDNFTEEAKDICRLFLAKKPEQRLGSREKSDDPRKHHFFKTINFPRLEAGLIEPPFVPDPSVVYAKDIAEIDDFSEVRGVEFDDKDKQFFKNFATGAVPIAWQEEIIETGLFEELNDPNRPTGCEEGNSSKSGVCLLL
The settings on record: at 0.1 µM.

Test [10] has as its target T1, Rhodopsin kinase GRK7 (Homo sapiens). The settings on record: at 1 µM.
Test [11] concerns the target Serine/threonine-protein kinase MRCK alpha (Homo sapiens) (UniProt Q5VT25). The settings on record: at 0.1 µM.
Test [12] shares this target. The conditions noted are these: at 1 µM.
Test [13] has as its target Serine/threonine-protein kinase MRCK beta (Homo sapiens) (UniProt Q9Y5S2). The conditions noted are these: at 0.1 µM.
For test [14] the target is unchanged. The settings on record: at 1 µM.
Test [15] addresses Ribosomal protein S6 kinase alpha-5 (Homo sapiens) (UniProt O75582). The settings on record: at 0.1 µM.
Test [16] shares this target. The settings on record: at 1 µM.
Test [17] deals with Ribosomal protein S6 kinase alpha-4 (Homo sapiens) (UniProt O75676). The conditions noted are these: at 0.1 µM.
Test [18] shares this target. The settings on record: at 1 µM.
The target in test [19] is Ribosomal protein S6 kinase beta-1 (Homo sapiens) (UniProt P23443). The settings on record: at 0.1 µM.
The target is the same in test [20]. The conditions noted are these: at 1 µM.

Chain of Ribosomal protein S6 kinase alpha-5 (Homo sapiens) (O75582 whole entry, looked up): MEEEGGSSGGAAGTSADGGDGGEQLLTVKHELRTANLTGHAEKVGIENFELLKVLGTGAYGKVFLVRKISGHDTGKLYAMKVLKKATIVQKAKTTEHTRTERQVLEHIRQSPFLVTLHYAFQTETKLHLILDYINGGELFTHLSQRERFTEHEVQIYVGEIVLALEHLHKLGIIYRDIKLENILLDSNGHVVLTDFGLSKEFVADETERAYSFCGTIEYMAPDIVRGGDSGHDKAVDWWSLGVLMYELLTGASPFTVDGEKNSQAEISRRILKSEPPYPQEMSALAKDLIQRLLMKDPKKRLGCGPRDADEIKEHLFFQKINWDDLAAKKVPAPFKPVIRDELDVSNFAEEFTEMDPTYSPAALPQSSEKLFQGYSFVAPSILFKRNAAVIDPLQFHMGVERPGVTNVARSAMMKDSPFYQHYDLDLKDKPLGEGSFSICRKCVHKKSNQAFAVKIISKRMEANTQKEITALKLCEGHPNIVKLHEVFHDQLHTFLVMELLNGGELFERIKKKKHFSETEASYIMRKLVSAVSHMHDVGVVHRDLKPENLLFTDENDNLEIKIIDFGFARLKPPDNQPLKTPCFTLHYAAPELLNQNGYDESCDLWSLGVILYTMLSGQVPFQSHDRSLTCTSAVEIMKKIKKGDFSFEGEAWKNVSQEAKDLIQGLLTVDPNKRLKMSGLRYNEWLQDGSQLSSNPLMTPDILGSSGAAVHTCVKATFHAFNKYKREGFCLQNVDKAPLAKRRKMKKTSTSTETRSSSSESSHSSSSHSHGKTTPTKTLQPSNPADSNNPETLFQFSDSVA
Chain of RAC-alpha serine/threonine-protein kinase (Homo sapiens) (P31749 whole entry): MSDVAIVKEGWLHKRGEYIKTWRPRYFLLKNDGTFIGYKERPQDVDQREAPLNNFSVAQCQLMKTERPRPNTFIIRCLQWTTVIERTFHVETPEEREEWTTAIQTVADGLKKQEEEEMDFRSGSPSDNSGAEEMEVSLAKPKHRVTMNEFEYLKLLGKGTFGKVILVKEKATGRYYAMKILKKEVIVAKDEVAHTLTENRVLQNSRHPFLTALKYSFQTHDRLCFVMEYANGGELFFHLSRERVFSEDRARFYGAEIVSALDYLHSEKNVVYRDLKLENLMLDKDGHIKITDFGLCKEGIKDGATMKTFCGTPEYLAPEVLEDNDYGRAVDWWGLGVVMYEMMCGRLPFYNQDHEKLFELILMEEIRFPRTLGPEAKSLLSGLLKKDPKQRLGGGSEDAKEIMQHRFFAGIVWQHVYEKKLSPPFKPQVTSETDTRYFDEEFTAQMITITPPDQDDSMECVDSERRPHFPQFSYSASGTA
Chain of Serine/threonine-protein kinase MRCK beta (Homo sapiens) (Q9Y5S2 whole entry): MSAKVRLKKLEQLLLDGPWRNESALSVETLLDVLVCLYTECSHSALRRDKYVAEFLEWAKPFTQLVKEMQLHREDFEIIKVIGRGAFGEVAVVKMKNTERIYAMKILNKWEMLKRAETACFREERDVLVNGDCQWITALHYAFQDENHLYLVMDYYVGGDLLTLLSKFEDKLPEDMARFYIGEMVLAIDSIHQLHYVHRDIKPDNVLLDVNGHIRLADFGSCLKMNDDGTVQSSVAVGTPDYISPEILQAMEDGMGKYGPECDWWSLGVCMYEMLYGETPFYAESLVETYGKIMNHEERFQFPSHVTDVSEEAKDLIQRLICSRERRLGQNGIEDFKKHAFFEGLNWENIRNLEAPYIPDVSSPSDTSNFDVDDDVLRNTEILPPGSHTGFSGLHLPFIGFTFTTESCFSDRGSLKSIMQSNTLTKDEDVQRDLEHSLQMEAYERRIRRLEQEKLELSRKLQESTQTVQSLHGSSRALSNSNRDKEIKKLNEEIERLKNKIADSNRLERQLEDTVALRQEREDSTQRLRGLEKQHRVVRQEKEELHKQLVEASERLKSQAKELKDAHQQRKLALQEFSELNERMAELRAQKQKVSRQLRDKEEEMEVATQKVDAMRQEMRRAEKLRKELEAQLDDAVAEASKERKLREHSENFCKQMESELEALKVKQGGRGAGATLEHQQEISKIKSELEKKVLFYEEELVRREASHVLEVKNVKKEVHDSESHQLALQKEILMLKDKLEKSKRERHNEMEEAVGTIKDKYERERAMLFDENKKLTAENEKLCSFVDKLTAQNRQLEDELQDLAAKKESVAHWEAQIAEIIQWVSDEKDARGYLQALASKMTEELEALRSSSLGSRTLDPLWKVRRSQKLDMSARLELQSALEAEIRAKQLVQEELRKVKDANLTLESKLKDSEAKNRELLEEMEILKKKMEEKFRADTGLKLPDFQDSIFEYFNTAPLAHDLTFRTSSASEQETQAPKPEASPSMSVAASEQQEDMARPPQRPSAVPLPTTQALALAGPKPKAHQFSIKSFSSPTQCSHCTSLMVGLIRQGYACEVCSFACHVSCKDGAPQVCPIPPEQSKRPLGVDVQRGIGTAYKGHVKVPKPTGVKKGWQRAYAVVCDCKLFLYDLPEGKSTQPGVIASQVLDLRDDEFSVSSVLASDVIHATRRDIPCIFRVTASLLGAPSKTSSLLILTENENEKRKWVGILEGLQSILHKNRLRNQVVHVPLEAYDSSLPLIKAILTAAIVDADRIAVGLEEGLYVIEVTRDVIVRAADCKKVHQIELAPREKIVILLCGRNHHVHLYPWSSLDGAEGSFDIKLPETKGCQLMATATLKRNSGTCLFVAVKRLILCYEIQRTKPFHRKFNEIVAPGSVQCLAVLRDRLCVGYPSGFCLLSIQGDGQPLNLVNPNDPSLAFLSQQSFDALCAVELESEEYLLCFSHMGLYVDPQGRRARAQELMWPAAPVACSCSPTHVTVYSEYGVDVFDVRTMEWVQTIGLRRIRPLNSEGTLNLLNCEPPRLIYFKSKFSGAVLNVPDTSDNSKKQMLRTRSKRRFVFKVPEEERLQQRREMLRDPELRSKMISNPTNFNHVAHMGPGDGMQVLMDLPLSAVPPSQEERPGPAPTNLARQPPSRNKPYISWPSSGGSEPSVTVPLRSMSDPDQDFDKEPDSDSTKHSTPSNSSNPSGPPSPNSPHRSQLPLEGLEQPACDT
Chain of RAC-gamma serine/threonine-protein kinase (Homo sapiens) (Q9Y243 whole entry): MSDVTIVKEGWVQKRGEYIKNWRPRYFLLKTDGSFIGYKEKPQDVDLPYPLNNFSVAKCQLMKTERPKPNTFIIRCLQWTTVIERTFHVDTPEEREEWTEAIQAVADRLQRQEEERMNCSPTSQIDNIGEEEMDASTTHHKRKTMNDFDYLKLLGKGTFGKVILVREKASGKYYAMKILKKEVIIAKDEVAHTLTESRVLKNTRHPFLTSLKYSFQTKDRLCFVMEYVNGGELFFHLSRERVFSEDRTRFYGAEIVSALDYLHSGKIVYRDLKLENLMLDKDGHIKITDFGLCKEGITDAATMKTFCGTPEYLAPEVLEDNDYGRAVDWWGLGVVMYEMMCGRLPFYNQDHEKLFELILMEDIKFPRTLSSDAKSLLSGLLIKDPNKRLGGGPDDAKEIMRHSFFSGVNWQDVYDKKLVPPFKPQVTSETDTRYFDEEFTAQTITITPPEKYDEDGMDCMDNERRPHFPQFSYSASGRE
Chain of Ribosomal protein S6 kinase alpha-4 (Homo sapiens) (O75676 whole entry, looked up): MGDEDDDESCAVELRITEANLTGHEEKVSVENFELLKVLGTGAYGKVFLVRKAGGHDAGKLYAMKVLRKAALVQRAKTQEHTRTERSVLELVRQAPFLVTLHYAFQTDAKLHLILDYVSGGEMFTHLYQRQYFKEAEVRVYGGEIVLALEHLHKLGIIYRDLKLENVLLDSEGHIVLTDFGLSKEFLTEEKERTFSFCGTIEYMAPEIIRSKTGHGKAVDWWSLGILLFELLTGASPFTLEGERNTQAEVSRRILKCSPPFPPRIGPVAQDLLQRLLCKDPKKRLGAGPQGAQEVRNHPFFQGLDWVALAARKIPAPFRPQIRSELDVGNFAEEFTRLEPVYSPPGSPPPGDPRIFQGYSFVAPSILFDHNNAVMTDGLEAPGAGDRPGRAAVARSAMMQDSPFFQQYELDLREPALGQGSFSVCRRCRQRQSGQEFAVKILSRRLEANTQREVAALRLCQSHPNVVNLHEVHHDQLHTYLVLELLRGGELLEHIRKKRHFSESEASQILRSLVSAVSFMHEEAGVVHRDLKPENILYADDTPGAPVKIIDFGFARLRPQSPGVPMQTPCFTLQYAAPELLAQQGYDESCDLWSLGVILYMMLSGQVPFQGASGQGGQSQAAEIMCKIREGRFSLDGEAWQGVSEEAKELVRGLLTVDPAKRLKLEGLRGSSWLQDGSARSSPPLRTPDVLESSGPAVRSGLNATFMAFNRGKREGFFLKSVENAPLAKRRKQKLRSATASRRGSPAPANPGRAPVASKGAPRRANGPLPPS
Chain of Ribosomal protein S6 kinase beta-1 (Homo sapiens) (P23443 whole entry, looked up): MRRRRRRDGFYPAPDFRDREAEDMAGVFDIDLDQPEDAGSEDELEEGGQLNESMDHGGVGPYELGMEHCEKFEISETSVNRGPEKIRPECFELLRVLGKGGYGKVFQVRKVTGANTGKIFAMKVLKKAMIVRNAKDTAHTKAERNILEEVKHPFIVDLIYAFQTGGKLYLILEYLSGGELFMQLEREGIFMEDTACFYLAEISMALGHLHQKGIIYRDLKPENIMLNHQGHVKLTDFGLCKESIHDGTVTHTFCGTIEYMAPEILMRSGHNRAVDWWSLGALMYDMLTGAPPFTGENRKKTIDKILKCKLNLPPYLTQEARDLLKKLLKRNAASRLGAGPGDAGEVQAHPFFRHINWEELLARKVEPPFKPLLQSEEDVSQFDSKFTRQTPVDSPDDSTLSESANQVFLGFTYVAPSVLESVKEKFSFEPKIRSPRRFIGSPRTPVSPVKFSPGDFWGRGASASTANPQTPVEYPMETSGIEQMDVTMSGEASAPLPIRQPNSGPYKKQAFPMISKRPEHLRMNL

With `Cc1nnc(-c2ccc(C)c(-c3ccc(C(=O)NCc4ccc(Cl)cc4)cc3)c2)o1`, the inhibition in test [1] is -1.66%; in test [2], -2.4%; in test [3], 0.03%; in test [4], -2.39%; in test [5], 0.07%; in test [6], -0.93%. Moreover, the inhibition in [7] was found to be 5.17%; in [8], 5.38%; in [9] it was 4.29%; in [10], 9.45%; in [11], 0.16%; in test [12], 1.24%. Further, the inhibition was 0.69% in [13]; -0.22% in test [14]; 1.45% in test [15]; 1.55% in test [16]; 3.07% in test [17]; 3.61% in test [18]. The inhibition in test [19] was determined as 1.21%; in [20] it was 2.04%.
Take `COc1cc2ncn(-c3cc(OCc4cccs4)c(C(N)=O)s3)c2cc1OC`: the inhibition in test [1] was -2.85%; in test [2] it was -1.83%; in [3] it was -1.63%; in test [4] it was -2.73%; in test [5], -3.06%; in test [6] it was -3.04%. Also, the inhibition was determined as 4.35% in test [7]; 17.9% in test [8]; 5.59% in [9]; 13% in [10]; 2.82% in test [11]; 7.52% in [12]. Besides, the inhibition in test [13] was determined as 1.67%; in [14], 1.38%; in test [15] it was 2.22%; in test [16], 5.4%; in [17], 4.25%; in [18] it was 8%. Moreover, the figures for the inhibition in test [19] and in test [20] were 1.35% and 3.91%, respectively.
Take `COc1ccc2cc(-c3c(-c4ccncc4)nc(-c4ccc(S(C)(=O)=O)cc4C)n3C)ccc2c1`: the inhibition in [1] is 1.8%; in test [2], 1.99%; in [3], 2.93%; in [4], 2.26%; in test [5] it was 2.8%; in test [6], 4.98%. Moreover, the inhibition came to 5.87% in test [7]; 8.14% in [8]; 4.36% in [9]; 8.69% in [10]; 0.29% in [11]; 1.6% in test [12]. Besides, the inhibition in test [13] amounted to 2.15%; in test [14], 1.98%; in [15], 3.82%; in [16] it was 5.44%; in test [17], 7.21%; in test [18], 9.9%. The results for the inhibition in test [19] and in test [20] were 1.75% and 3.34%, respectively.
Take `COc1ccc2ncn(-c3cc(O[C@H](C)c4ccccc4Cl)c(C(N)=O)s3)c2c1`: the inhibition in test [1] was -3.63%; in [2], -2.95%; in [3], -2.65%; in test [4] it was -2.8%; in [5], -2.12%; in test [6], -1.2%. The inhibition in test [7] is -0.3%; in test [8], 0.35%; in test [9], 8.25%; in test [10] it was 2.33%; in test [11] it was -0.38%; in test [12], 1.13%. Besides, the inhibition in [13] is 0.7%; in [14] it was 3.24%; in [15], 2.21%; in [16], 1.33%; in test [17] it was 3.9%; in [18] it was 2.99%. Moreover, the inhibition was found to be 0.38% in test [19] and 2.8% in test [20].
As to `NCc1ccc(-n2c(-c3nonc3N)nc3cnccc32)cc1`, the inhibition in [1] came to 3.84%; in [2], 15.8%; in [3], 3.5%; in test [4], 15.1%; in test [5], 1.72%; in test [6], 20.5%. In addition, the inhibition came out at 5.51% in test [7]; 7.31% in [8]; 9.11% in [9]; 15.5% in test [10]; 43.4% in test [11]; 90.6% in test [12]. The inhibition in test [13] came to 59.8%; in test [14] it was 83.5%; in test [15] it was 54.7%; in test [16] it was 78.7%; in [17] it was 20.1%; in [18], 63.3%. The inhibition is 21.3% in [19] and 69.9% in [20].
On to `Fc1ccc(-c2nc3n(c2-c2ccncc2)CCS3)cc1`, for which the inhibition in test [1] is -2.42%; in [2], -2.29%; in test [3] it was -1.68%; in [4], -1.83%; in [5], -1.74%; in [6] it was -2.44%. In addition, the inhibition in [7] was 2.79%; in test [8] it was -0.16%; in [9], 2.77%; in test [10], 5.18%; in test [11], 0.18%; in test [12] it was 2.85%. Moreover, the inhibition turned out to be 1.28% in [13]; 3.22% in test [14]; 2.74% in test [15]; 3.92% in [16]; 1.65% in test [17]; 5.1% in [18]. Also, the inhibition in [19] is 2.08%; in [20] it was 2.54%.
For `O=C1Nc2ccc(I)cc2C1=Cc1cc(Br)c(O)c(Br)c1`, the inhibition was determined as 1.14% in [1]; 0.96% in [2]; 1.72% in test [3]; 1.1% in test [4]; 1.78% in [5]; 0.85% in test [6]. In addition, the inhibition in test [7] was 4.84%; in [8], 17.8%; in test [9], 12.1%; in test [10], 15.5%; in test [11] it was 6.44%; in test [12] it was 3.97%. The inhibition is -0.53% in test [13]; 1.27% in test [14]; 1.69% in test [15]; 1.77% in test [16]; 2.87% in test [17]; 4.68% in [18]. Also, the results for the inhibition in test [19] and in test [20] were 2.06% and 4.52%, respectively.

One may read the inhibition as the drop in the measured response relative to a control, in per cent.
